Test results: PubChem BioAssay AID687036 (The Scripps Research Institute Molecular Screening Center, 2013)
Among all 3,300 compounds or so, about 1,400 (42%) were called active.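 How the source made its calls: active means mean inhibition across replicates above the hit cutoff derived for the earlier primary screen (cut at about 22% in these data); inactive means the rest.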 So high a share suggests a set chosen from earlier hits. The list is a sample of the results.

These compounds were tested against Protein arginine N-methyltransferase 1 (Homo sapiens) (UniProt Q99873) (assay: PRMT1 methyltransferase inhibitors, confirmation, biochemical, fluorescence polarization, triplicate (AID 687036)). Details: recombinant His-PRMT1, activity-based probe fluorescence polarization; at 2.79 µM; active compounds read high.
Chain of Protein arginine N-methyltransferase 1 (Homo sapiens) (Q99873 whole entry, looked up): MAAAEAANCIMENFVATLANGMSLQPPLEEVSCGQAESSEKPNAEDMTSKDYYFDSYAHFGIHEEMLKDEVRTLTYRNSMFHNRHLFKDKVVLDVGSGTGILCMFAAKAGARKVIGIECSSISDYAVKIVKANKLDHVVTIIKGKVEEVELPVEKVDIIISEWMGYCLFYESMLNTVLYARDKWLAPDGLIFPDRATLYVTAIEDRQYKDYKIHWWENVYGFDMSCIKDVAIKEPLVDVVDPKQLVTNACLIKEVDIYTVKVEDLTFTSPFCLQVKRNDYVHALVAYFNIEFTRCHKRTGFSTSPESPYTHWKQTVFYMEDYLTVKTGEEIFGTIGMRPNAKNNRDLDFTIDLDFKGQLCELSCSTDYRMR

SMILES	inhibition
S=c1[nH]nc2c3c4c(sc3ncn12)CCCC4	17.1% (inactive)
CN(C)C(=S)N=c1ssc(=S)n1Cc1ccco1	15.6% (inactive)
O=C(Nc1cccc(F)c1)c1cc(-c2ccco2)nc2ccccc12	3.51% (inactive)
Cc1ccc(Cc2cnc(N)s2)o1	-3.79% (inactive)
O=c1ccc2c(-c3ccccc3S(=O)(=O)O)c3ccc(O)c(O)c3oc-2c1O	66.2% (active)
CN(C)c1ccc(Nc2c3c4c(cccc4n(C)c2=O)C(=O)c2ccccc2-3)cc1	1.6% (inactive)
CCOC(=O)c1cc2n(c1N)-c1ccccc1C2=O	116% (active)
Cc1ccc(NC(=O)Cn2sc3ccccc3c2=O)cc1	82.3% (active)
CSc1nc(C)cc(SC(C(C)=O)C(=O)Nc2ccccc2)n1 (stereo not given)	22.5% (active)
COC(=O)c1ccccc1SC1CC(=O)N(c2cccc(C)c2)C1=O (stereo not given)	23.1% (active)
O=C(O)c1ccccc1CSc1nc2ccccc2s1	33.2% (active)
COc1ccc(C2CC(c3cccs3)=Nc3ccccc3S2)cc1OC (stereo not given)	48.6% (active)
CCOC(=O)c1ccc(N2C(=O)CC(N3CCC(C(=O)OCC)CC3)C2=O)cc1 (stereo not given)	1.87% (inactive)
O=C(NC1=CC(=O)c2ccccc2C1=O)c1ccccc1	42.6% (active)
O=C(CN1C(=O)S/C(=C\c2ccccc2F)C1=O)NCCCn1ccnc1	-3.11% (inactive)
COc1ccc(C(=O)COC(=O)COc2ccc(C)c(C)c2)cc1	3.72% (inactive)
Cc1ccc(-c2nn(-c3ccccc3)cc2/C=C2\SC(=S)N(CCCCCC(=O)O)C2=O)o1	18.1% (inactive)
c1ccc(Cc2c(-c3ccco3)nc3c4ccccc4ccn23)cc1	9.04% (inactive)
Cc1c(NC(=O)/C=C/C(=O)O)cccc1[N+](=O)[O-]	4.54% (inactive)
CC1=C(C)CC2C(=O)N(c3cccc4ccccc34)C(=O)C2C1 (stereo not given)	54.1% (active)
COC(=O)/C=C\C(=O)Nc1cccc([N+](=O)[O-])c1	87.6% (active)
COc1ccc(CCN2C(=O)CC(N3CCC(C(N)=O)CC3)C2=O)cc1OC (stereo not given)	12.1% (inactive)
CCOC(=O)Cc1csc(NC(=O)CSc2nc(C)cc(=O)[nH]2)n1	61.6% (active)
Nc1c(C(=O)c2cccs2)sc2nsc(SCCN3CCCCC3)c12	-5.21% (inactive)

SMILES	inhibition
O=C(CSc1cccc[n+]1[O-])c1ccc(-c2ccccc2)cc1	25.6% (active)
c1ccc(CN2CCC(N=C3NN=C(c4ccc5c(c4)OCCO5)CS3)CC2)cc1	27.8% (active)
Cc1cc(C(=O)NN=C/C=C/c2ccco2)n[nH]1	0.98% (inactive)
Cc1cc(C)c(/C=C2\C(=O)Nc3ccccc32)[nH]1	77.3% (active)
COc1ccc(N2C(=O)/C(=C\c3ccco3)N=C2SCC(N)=O)cc1Cl	5.26% (inactive)
CC(=O)Nc1ccc(C(=O)Nc2nc(-c3cc(C)n(Cc4ccccc4)c3C)cs2)cc1	5.86% (inactive)
Cc1ccc(SC(CC(=O)c2ccc(C(C)(C)C)cc2)C(=O)O)cc1 (stereo not given)	80.3% (active)
COc1cc(NC(=S)N2CCCC(C)C2)c(OC)cc1Cl (stereo not given)	44.5% (active)
N#CC1(Nc2ccc3c4c(cccc24)CC3)CCCCC1	10.2% (inactive)
O=C(O)c1ccc(/C=C2\SC(=S)N(NC(=O)c3ccc(Br)cc3)C2=O)cc1	2.94% (inactive)
CC(C)(C)NC(=O)COc1ccc(CNc2ccc3[nH]c(=O)[nH]c3c2)cc1	4.62% (inactive)
O=C(CCN1CCc2ccccc2C(O)(c2ccccc2)C1)c1ccc2c(c1)OCCO2 (stereo not given)	38% (active)
Cc1ccc(N2C(=O)CC(Sc3ncn[nH]3)C2=O)cc1 (stereo not given)	24.3% (active)
Cc1cccc(NC(=O)CSC(N)=O)c1C	96.6% (active)
O=C(CN1CCN(c2ccc(O)cc2)CC1)NC1CCCc2ccccc21 (stereo not given)	-0.09% (inactive)
O=C(NC(Cc1c[nH]c2ccccc12)C(=O)O)/C(=C/c1ccco1)NC(=O)c1ccccc1 (stereo not given)	9.09% (inactive)
Fc1ccc(COc2cccc(-c3n[nH]c(=S)o3)c2)cc1	14.3% (inactive)
O=C(CC1N=C2c3ccccc3N=C(SCc3ccccc3Cl)N2C1=O)NCc1ccco1 (stereo not given)	5.28% (inactive)
Cc1cccc(CS(=O)(=O)c2ncc(Cl)c(C(=O)Nc3ccc(F)cc3)n2)c1	18.9% (inactive)
CCN1/C(=C/C(=S)Nc2ccccc2)Sc2ccccc21	24.8% (active)
COc1cccc(NC(=O)COC(=O)/C=C/c2ccco2)c1	10.2% (inactive)
NC(=O)c1c(Nc2nc3c(F)cccc3s2)sc2c1CCCC2	-3.26% (inactive)
Cc1cc2nc(-c3ccco3)c(Cc3cccc(F)c3)n2c(C)c1Br	20.8% (inactive)
Oc1ccc2ccc3cccc[n+]3c2c1	155% (active)

SMILES	inhibition
COc1cccc2c1C(=O)c1c(O)c3c(c(O)c1C2=O)CC(O)(C(C)=NNC(=O)c1ccc(Cl)c(Cl)c1)CC3OC1CC(N)C(O)C(C)O1 (stereo not given)	159% (active)
N#CC1=C(N)Oc2[nH]c(=S)[nH]c(=O)c2C12C(=O)Nc1ccccc12 (stereo not given)	66.4% (active)
CC(=O)N1C(=O)/C(=C2\SC(=S)N(NC(=O)c3ccc(O)cc3)C2=O)c2ccccc21	1.92% (inactive)
CCC(c1nnnn1Cc1ccco1)N(CCc1ccccc1)Cc1cc2ccc(OC)cc2[nH]c1=O (stereo not given)	5.74% (inactive)
Cc1ccc(CNC(=O)CCS(=O)(=O)c2ccc3c(c2)CC(C)N3C(=O)C2CC2)o1 (stereo not given)	5.73% (inactive)
C=CS(=O)c1sc(Cl)c(N2CCOCC2)c1[N+](=O)[O-] (stereo not given)	87.1% (active)
CC(=O)N1CCN(C(=O)c2cc(-c3ccc(C)o3)nc3ccccc23)CC1	13% (inactive)
CN(C)c1ccc(C(CC(=O)O)C(=O)O)cc1 (stereo not given)	5.11% (inactive)
COCCNC(=S)Nc1cc(S(=O)(=O)N2CCOCC2)ccc1N1CCCCC1	4.34% (inactive)
CCOC(=O)C(Sc1ncc(C#N)c(N)n1)C(C)C (stereo not given)	37% (active)
Cc1ccc(/C=C/C(=O)Nc2ccc([N+](=O)[O-])c(NC(=O)/C=C/c3ccc(C)o3)c2)o1	60.6% (active)
CCc1ccc(NC2Nc3cc(C)nn3S2)cc1 (stereo not given)	6.49% (inactive)
COc1cc(C(=S)NCc2ccccc2)cc(Br)c1O	19.8% (inactive)
Cc1cccc(Oc2c([N+](=O)[O-])c(=O)n(C)c3ccccc23)c1	9.75% (inactive)
O=C(Nc1nc(-c2ccco2)c(-c2ccco2)s1)c1ccco1	30.4% (active)
COc1ccc(NC(=O)c2ccc(C#CC(C)(C)O)cc2)cc1	3.21% (inactive)
CC1CCN(C(=S)c2ccc(-c3ccc(Cl)cc3Cl)o2)CC1	4.49% (inactive)
S=c1ccc2ccccc2[nH]1	10.8% (inactive)
COc1ccc(-c2cc3c(c4c2ccn4C)C2CCC3C2)cn1 (stereo not given)	-5.46% (inactive)
CC(NC(=O)CSc1nc2c(cc1C#N)CN(C)CC2)c1ccccc1 (stereo not given)	6.37% (inactive)
FC(F)(F)c1nc2ccccc2nc1N/N=C/c1ccc(Cl)cc1	-0.64% (inactive)
Cc1cccc2cc3c(N)c(C(=O)N4CCCc5ccccc54)sc3nc12	-2.12% (inactive)
COc1ccc(NC2=CC(=S)NC(C)(C)C2)cc1	-3.18% (inactive)
Cc1ccccc1CN1C[C@@H]2C[C@@H](c3cn(C)nc3-c3ccccc3)N3CCC[C@@]23C1=O	5.9% (inactive)

SMILES	inhibition
NC(=O)C1(N2CCCCC2)CCN(C2CC(=O)N(Cc3ccc(N4CCCC4=O)cc3)C2=O)CC1 (stereo not given)	2.57% (inactive)
O=C(O)/C=C/C(=O)NNc1ccc([N+](=O)[O-])cc1	12.7% (inactive)
CCOc1cccc(/C=N/N2C(=O)CSC2=S)c1O	83.2% (active)
CCOC(=O)N1CCN(C(c2cccnc2)c2ccc3cccnc3c2O)CC1 (stereo not given)	82.2% (active)
O=C(Oc1ccccc1C(=S)N1CCCCC1)c1cc([N+](=O)[O-])cc([N+](=O)[O-])c1	25.5% (active)
Cc1cc(=O)[nH]c(=S)[nH]1	-4.44% (inactive)
COc1ccc(NC(=O)CSc2nc(SC)ns2)c(OC)c1	30.5% (active)
Cc1cc(C)cc(C(=O)NC2C(=O)N3C(C(=O)O)=C(CSc4nnc(C)s4)CSC23)c1 (stereo not given)	15.9% (inactive)
CCN(CC)CCCC(C)n1c2nc(=O)[nH]c(=O)c-2nc2cc(Cl)ccc21 (stereo not given)	153% (active)
O=c1/c(=C/c2ccc(CNS(=O)(=O)c3ccccc3)o2)sc2n1CCN=2	-3.63% (inactive)
O=C(Nc1ccccc1)c1nnsc1S(=O)(=O)c1ccc(Cl)cc1	79.7% (active)
COC(=O)C[n+]1cccc2ccccc21	32.6% (active)
Cc1sc(NC(=O)c2ccc3ncsc3c2)c(C(N)=O)c1C	3.89% (inactive)
Clc1ccccc1CSc1nnc(-c2ccco2)c(-c2ccco2)n1	65.4% (active)
S=c1[nH]nc(-c2ccccc2)n1/N=C/c1c[nH]c2ccccc12	12.4% (inactive)
Cc1ccc(NC(=O)c2cc(-c3ccc(C)o3)nc3ccccc23)nc1	10.3% (inactive)
O=C1CC(Sc2ncn[nH]2)C(=O)N1c1ccccc1 (stereo not given)	68.5% (active)
COc1ccc(NC(=O)CN(C)C(=O)c2cc(-c3ccc(C)o3)nc3ccccc23)cc1	13.6% (inactive)
Cn1sc(=O)c2cc(S(=O)(=O)NC3CC3)ccc21	32% (active)
O=C(COC(=O)Cn1cnc2ccccc21)Nc1cccc2c1C(=O)c1ccccc1C2=O	4.11% (inactive)
N#Cc1ccccc1S(=O)(=O)N1CCN(Cc2c(O)ccc3ccccc23)CC1	33.1% (active)
CCc1ccc(-n2c(=S)sc3c(=O)n(-c4ccccc4OC)c(=S)[nH]c32)cc1	14.1% (inactive)
S=c1[nH]nc(-c2ccco2)n1/N=C/c1ccc(Br)s1	13.1% (inactive)
